High-throughput results deposited in PubChem BioAssay by National Center for Advancing Translational Sciences (NCATS).
ELG1 genotox: induces genotoxicity in HEK293T cells with luciferase-tagged ELG1; 1.3% of 330,000 active; AID 504466; HEK293T ELG1-luciferase reporter, luminescence, 16 h; Potency, µM (top dose mostly 46 µM), inactives show at the top dose activity change, positive = activation, hits mostly activators; further: % of control where 0% means no effect; nearly all actives have a fitted effect of over 60% in size
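Reporter readout depends on ELG1 protein level, which increases with genetic stress. After 16 hr compound exposure at 37 °C, luciferase activity was quantified using ONE-Glo.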
FLuc modulator: firefly luciferase modulation, counter-screen for miR-21 project | P08659 | Potency, µM (titrated, usually from 57.5 µM), for inactives: top-dose activity change, negative = inhibition, usual class: inhibitors | 6.9% of 360,000 active | purified FLuc, Km substrates, luminescence inhibition;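 further: plate controls were vehicle for no effect and reference inhibitor for full effect; nearly all actives have a fitted effect of over 55% in size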
Target sequence (P08659 whole entry, looked up): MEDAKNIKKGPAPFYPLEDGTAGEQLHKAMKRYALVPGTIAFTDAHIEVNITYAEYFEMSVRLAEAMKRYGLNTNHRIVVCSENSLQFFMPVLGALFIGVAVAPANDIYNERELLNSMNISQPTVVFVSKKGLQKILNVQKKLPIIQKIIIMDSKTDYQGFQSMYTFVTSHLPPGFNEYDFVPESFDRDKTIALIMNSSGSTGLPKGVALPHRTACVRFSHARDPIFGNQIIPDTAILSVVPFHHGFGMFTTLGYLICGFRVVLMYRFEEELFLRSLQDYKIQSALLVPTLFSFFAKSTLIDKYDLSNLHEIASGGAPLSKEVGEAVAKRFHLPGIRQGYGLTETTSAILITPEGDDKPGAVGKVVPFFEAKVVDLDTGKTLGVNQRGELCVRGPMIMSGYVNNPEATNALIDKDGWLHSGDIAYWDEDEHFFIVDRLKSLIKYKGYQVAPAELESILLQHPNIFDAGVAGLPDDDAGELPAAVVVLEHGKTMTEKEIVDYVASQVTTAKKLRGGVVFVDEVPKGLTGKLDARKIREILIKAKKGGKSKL
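Purified P. pyralis luciferase, 10 nM final, with Km-level 10 uM D-luciferin and 10 uM ATP in 50 mM Tris acetate pH 7.5, 10 mM Mg acetate, 0.01% Tween-20, 0.05% BSA; 6-point qHTS titration about 60 µM downward; luminescence read.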
SMN2 splice enh: SMN2 splice variant enhancement; Potency, µM (doses to about 46.1 µM), for inactives: at the top dose activity change, positive = activation, actives largely listed as activators; AID 1458; HEK293 SMN2-luciferase splicing reporter, luminescence, 30-36 h; 2.8% of 210,000 active; further: % of control where 0% means no effect; nearly all actives have a fitted effect of over 55% in size
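HEK293 cells carry an SMN2 minigene-luciferase reporter in which exon 7 inclusion puts luciferase in frame. Cells were seeded at 2000 cells/well, attached for 10-12 hours, then exposed to compounds for 30-36 hours at 37C before ONE-Glo luminescence.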
ELG1 DNA repair: ELG1-dependent DNA repair inhibition; HEK293T ELG1-luciferase reporter, luminescence, 16 h; DNA damage induced by 5-fluorouridine; Potency, µM (doses to about 46.1 µM), for the others: top-dose activity change, negative = inhibition, most hits filed as inhibitors; 2.3% of 330,000 active; AID 504467; further: on the % scale 0 is the no-effect control and ±100 the full control effect; nearly all actives have a fitted effect of over 55% in size
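DMSO vehicle served as the neutral condition. Each well held 2,000 cells given 5-fluorouridine plus compound; after 16 hr at 37 °C/5% CO2, ONE-Glo was added and luciferase measured 30 min later.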
Rab9 promoter act: Rab9 promoter activation | AID 485297 | 2.8% of 320,000 active | Huh7 Rab9 promoter-luciferase reporter, luminescence, 24 h | Potency, µM (doses to about 9.22 µM), for the others: at the highest dose activation, negative = inhibition, most hits filed as activators; further: % of control where 0% means no effect; nearly all actives have a fitted effect of over 60% in size
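Rab9 promoter-driven luciferase in stably transfected Huh7 cells; 1500 cells/well rested 2 h, exposed to compound in DMSO for 24 h at 37 °C, 5% CO2. Luminescence read 10 min after adding luciferase reagent at ambient temperature.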
NPC1 prom act: activates the NPC1 promoter; Huh7 NPC1 promoter luciferase reporter, 24 h; 2.4% of 320,000 active; Potency, µM (series often up to 9.22 µM), for inactives: top-dose activation, actives largely listed as activators; AID 485313; further: % of control where 0% means no effect; nearly all actives have a fitted effect of over 60% in size
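Luminescence from an NPC1 promoter-driven luciferase reporter in stably transfected Huh7 cells was measured after 24 h compound treatment at 37 °C, followed by 10 min ambient incubation with luciferase detection reagent.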
An asterisk follows results filed as active; ? = inconclusive; . = no result given. Rows were chosen to be rich in hits. Some 9.2% of all compounds tested hit in one or more screens of this group. The call rests on the fitted dose curve; in most records, active means well fitted curve in the direction sought with a large enough effect; inconclusive means small, poorly fitted or top-dose-only effect, or another doubt; inactive means no such curve, though single readings can be large; an effect the other way counts as inactive or inconclusive. Potency means the concentration at half of the fitted maximal effect.

SMILES	ELG1 genotox	FLuc modulator	SMN2 splice enh	ELG1 DNA repair	Rab9 promoter act	NPC1 prom act
COc1ccc(N(Cc2ccccc2)S(=O)(=O)c2cccc(C(=O)Nc3ccccn3)c2)cc1	-4.2%	-1.4%	.	-7.2%	1.3%	-2.6%
COc1cc(C(=O)NCc2nnc(SCC(=O)Nc3ccc4c(c3)OCO4)o2)cc(OC)c1OC	3.9%	4.3%	-12.3%	12.7%	-9.7%	-3.2%
CCN(CC(=O)NCc1ccc(F)cc1)C(=O)/C=C/c1cc(OC)ccc1OC	1.9%	-12.6%	.	8.4%	-0.1%	0.7%
O=C(Nc1ccc(N2CCCCC2)c(Cl)c1)c1ccc2c(c1)OCCO2	?	5.36µM*	-61.0%	-26.8%	28.2%	24.5%
Cc1cccc(NC(=O)NC(=O)c2ccccc2)n1	6.0%	?	?	?	?	?
CN1C(=O)C(C)(C)c2cc(S(=O)(=O)N3CCCC3C(=O)NCc3ccc(F)cc3)ccc21 (configuration not stated)	0.3%	6.2%	.	1.6%	2.2%	0.2%
Cc1ccc(C(=O)NC2CCCCCC2)cc1S(=O)(=O)N1CCOCC1	?	-18.9%	.	?	29.2%	?
COc1ccc(N2CCN(C(CNC(=O)COc3ccccc3)c3ccco3)CC2)cc1 (configuration not stated)	-10.9%	1.5%	.	?	-12.4%	-8.3%
Cc1cccc(N2CCN(C(=O)CCn3c(=S)[nH]c4cc5c(cc4c3=O)OCO5)CC2C)c1 (configuration not stated)	-21.5%	-1.3%	-45.7%	10.3µM*	-0.7%	-2.1%
Cc1ccc2nc(NCc3ccccc3)c(C#N)cc2c1	4.1%	-2.8%	.	3.2%	1.7%	2.8%
O=C(/C=C/c1ccc(Cl)cc1Cl)Nc1cccc(S(=O)(=O)NC2=NCCCCC2)c1	5.5%	2.39µM*	14.6%	?	19.2%	21.9%
CCn1nc(C)c(Br)c1-c1nc(-c2cccc(C)c2)no1	0.3%	?	.	0.9%	27.3%	2.51µM*
Cc1cccc(NC(=O)COc2ccc(Br)cc2/C=N/O)c1	?	5.36µM*	17.8µM*	?	3.98µM*	3.98µM*
O=C(CN1CCN(S(=O)(=O)c2ccc(F)cc2)CC1)Nc1cc(C(F)(F)F)ccc1Cl	-11.3%	-0.2%	-16.1%	25.9µM*	2.5%	-5.9%
O=c1ncn(-c2ccc(F)cc2)c2ncccc12	4.1%	-0.2%	4.0%	14.5%	-2.8%	1.4%
Nc1c2c(nc3sc4c(c13)CCCC4)-c1ccccc1CC2	0.731µM*	0.135µM*	.	?	0.141µM*	0.501µM*
Cc1ccc(N=Cc2cc(Cl)cc(Cl)c2O)nc1	-0.6%	4.7%	28.2%	-12.4%	-8.4%	-2.6%
COc1ccc(-c2cc(C(=O)N3CCN(c4ccccc4)CC3)c3ccccc3n2)cc1	2.1%	2.69µM*	13.4%	-23.8%	-8.5%	-21.6%
CCN(CC)c1ccc(/C=N/n2c(=S)[nH]nc(C)c2=O)cc1	-1.0%	15.1µM*	.	?	10.8%	10.9%
COC(CNC(=O)c1ccc2c3c(onc13)-c1ccccc1C2=O)OC	?	15.1µM*	.	?	?	?
CCOc1ccccc1OCCCCOc1ccccc1F	-0.2%	-9.1%	0.2%	7.5%	-5.9%	-8.3%
COc1ccc(OCCN2C(=O)c3ccccc3C2=O)cc1	13.3%	?	3.7%	?	?	18.4%
COc1ccc(-c2csc(/C(C#N)=C\c3ccc(O)c([N+](=O)[O-])c3)n2)cc1OC	-6.3%	15.1µM*	.	14.6µM*	-1.1%	7.3%
CC(=O)Nc1ccc(NC(=O)/C=C/c2ccc(Cl)cc2)cc1	8.1%	-8.4%	.	?	-2.6%	-0.3%
O=c1nc2c(-c3ccccc3F)n[nH]n2c2ccccc12	?	13.5µM*	22.4µM*	?	3.98µM*	?
SMILES	ELG1 genotox	FLuc modulator	SMN2 splice enh	ELG1 DNA repair	Rab9 promoter act	NPC1 prom act
COc1ccc(/C=C/C(=O)c2ccc3c(c2)OCO3)cc1OC	?	15.1µM*	.	0.9%	-0.7%	9.8%
O=C(COc1cccc(Br)c1)Nc1ccc(Cl)c(S(=O)(=O)N2CCOCC2)c1	-9.3%	.	.	23.1µM*	.	.
CCCC(=O)Nc1ccc2nc(SCC(=O)Nc3ccc(N4CCOCC4)c(Cl)c3)sc2c1	-12.3%	3.79µM*	-10.4%	?	28.8%	3.98µM*
Cc1ccc(Cl)cc1-n1ncc2c(N3CCCCCC3)ncnc21	.	-13.2%	.	.	.	.
O=C1c2[nH]nc(-c3ccc(F)cc3)c2C(c2ccccc2F)N1c1ccccc1 (configuration not stated)	.	6.1%	-5.3%	.	.	.
CCc1nc2sc3c(O)cc(=O)[nH]c3c2cc1C	-0.9%	15.1µM*	.	16.9%	-1.1%	0.3%
CCc1cc(C(=O)N2CCCC(CNC(=O)c3ccc(-c4ccccc4)cc3)C2)no1 (configuration not stated)	-4.7%	12µM*	.	?	27.2%	-3.5%
CC1=C/C(=C\c2ccc3c(c2)OCO3)C(=O)S1	-2.4%	19µM*	-8.5%	-14.8%	-0.6%	-5.8%
Cc1ccc(-n2nnc(-c3cnc4ccccc4c3)n2)cc1	1.64µM*	0.426µM*	.	?	0.316µM*	0.891µM*
Cc1c(CC(=O)O)c(=O)oc2cc3oc4c(c3cc12)CCCC4	3.6%	26.9µM*	.	7.2%	-2.5%	-0.2%
Cc1sc2nc(CN3CCN(c4ccc(O)cc4)CC3)[nH]c(=O)c2c1C	-7.4%	-10.7%	.	20.6µM*	-3.8%	?
Cc1ccccc1OC(=O)c1cccc(S(=O)(=O)N2CCN(C)CC2)c1	-0.9%	-0.2%	.	-0.4%	-5.4%	0.1%
COc1cccc(-c2nn(-c3ccccc3)cc2CO)c1	.	13.5µM*	6.5%	.	.	.
COc1ccccc1OCCNC(=O)c1cc(C2CC2)nc2c1cnn2C(C)C	-3.1%	2.1%	.	12.6µM*	-1.2%	1.5%
Nc1ccc2nc(-c3ccc(O)cc3)sc2c1	.	0.301µM*	1.41µM*	.	.	.
CCOc1ccc(C(=O)Nc2ccc(CN3CCOCC3)cc2)cc1Br	-5.8%	13.5µM*	.	0.6%	3.5%	1.3%
COc1ccc(NC(=O)c2nn(C)c3c2CS(=O)(=O)c2ccccc2-3)cc1Cl	.	-14.1%	.	.	.	.
O=C(Nc1ccc2c(c1)CCC2)c1ccccc1Br	2.31µM*	4.78µM*	.	?	1.58µM*	1.58µM*
C=CCOC(=O)C1=C[C@@H](c2coc3ccccc3c2=O)C[C@@H](OCc2ccc(CO)cc2)O1	-5.3%	0.8%	.	-26.2%	-2.2%	0.7%
